Bioassay records from PubChem.
Dicer processing – blocks human Dicer maturation of pre-miR-21; Q9UPY3; cat-ELCCA pre-miR-21 Dicer processing, chemiluminescence; active compounds read high; z-score at 25 µM; actives 6% (n = 47,000); in the data active = z-score above about 3, passing the limit was not always enough;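 note: plate controls were vehicle for no effect and no enzyme for full effect; higher signal means more uncleaved substrate so more Dicer inhibition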
Target sequence (Q9UPY3 whole entry, looked up): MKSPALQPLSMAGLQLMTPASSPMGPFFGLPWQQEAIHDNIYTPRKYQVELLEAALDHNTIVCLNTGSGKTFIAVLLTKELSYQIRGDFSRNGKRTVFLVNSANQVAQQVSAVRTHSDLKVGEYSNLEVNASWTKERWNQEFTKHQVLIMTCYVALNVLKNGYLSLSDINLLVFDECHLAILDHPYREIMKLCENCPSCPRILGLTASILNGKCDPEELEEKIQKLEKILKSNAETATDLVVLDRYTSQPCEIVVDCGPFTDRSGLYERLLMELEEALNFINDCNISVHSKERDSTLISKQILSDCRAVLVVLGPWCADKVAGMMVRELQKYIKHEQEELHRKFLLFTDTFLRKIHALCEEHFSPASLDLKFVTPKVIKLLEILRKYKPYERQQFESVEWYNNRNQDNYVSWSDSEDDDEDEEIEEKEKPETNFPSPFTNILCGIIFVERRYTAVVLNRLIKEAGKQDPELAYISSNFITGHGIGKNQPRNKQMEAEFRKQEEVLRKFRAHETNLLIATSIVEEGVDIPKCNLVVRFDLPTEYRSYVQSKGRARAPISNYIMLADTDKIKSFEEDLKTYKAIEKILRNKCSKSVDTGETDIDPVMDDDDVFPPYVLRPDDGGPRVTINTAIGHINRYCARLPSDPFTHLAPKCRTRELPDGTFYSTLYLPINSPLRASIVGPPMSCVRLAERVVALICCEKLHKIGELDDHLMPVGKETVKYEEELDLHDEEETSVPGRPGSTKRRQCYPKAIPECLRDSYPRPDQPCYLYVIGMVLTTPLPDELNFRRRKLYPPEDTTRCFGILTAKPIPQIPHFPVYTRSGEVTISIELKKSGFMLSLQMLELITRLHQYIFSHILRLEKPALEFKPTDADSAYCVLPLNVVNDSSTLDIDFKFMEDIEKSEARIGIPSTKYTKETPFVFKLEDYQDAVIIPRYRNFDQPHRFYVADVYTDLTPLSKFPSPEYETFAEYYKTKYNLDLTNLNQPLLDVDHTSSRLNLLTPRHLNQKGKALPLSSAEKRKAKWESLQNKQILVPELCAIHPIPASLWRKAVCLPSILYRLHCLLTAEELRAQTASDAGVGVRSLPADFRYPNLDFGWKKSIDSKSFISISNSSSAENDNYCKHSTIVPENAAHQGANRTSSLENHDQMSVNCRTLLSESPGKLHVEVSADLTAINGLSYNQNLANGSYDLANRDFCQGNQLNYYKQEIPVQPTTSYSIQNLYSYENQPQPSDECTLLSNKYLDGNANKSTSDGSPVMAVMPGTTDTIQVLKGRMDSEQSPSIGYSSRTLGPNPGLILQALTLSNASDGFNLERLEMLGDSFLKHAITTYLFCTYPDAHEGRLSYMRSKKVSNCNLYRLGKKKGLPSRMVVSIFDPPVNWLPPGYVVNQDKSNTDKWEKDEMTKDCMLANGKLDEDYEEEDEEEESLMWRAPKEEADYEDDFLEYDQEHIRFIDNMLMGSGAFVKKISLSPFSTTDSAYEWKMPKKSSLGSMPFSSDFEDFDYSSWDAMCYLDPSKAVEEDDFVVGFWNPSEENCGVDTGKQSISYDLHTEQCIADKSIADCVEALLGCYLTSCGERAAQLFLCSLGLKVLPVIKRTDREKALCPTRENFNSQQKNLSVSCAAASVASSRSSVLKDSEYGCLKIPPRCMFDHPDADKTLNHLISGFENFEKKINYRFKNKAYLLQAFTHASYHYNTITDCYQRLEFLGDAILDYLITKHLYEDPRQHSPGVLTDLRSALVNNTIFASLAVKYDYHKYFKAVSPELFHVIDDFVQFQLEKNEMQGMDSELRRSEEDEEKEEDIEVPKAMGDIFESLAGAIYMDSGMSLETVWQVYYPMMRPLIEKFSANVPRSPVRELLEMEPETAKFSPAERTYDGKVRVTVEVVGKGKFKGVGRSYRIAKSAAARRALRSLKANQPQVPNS
Starred values were filed as active, the others as inactive. The entries come from a sample that favours hits as a whole.

SMILES | Dicer processing
Cc1nonc1NC(=O)Nc1ccncc1 | 44.4
CC(C)(C)c1ccc2c(c1)CN(c1ccc(F)cc1)CO2 | 6.26*
COc1ccc(O)c(C2=NN3C(C2)c2cc(Br)ccc2OC3c2cccnc2)c1 (configuration not stated) | 3.11
O=C(O)CCCNC1=NCCS1 | -1.52
O=C(Nc1ccccc1C(=O)O)OCC1c2ccccc2-c2ccccc21 | 5.23*
Fc1ccc(Cn2nnc3ccccc32)cc1 | 2.61
CC(=O)Oc1ccc(C2C(C(=O)OC3CCCC3)=C(C)NC3=C2C(=O)CC(c2cccs2)C3)cc1 (configuration not stated) | 0.45
COc1cc(CCC(C)NC(=O)Cc2ccccc2)ccc1OC(=O)Cc1ccccc1 (configuration not stated) | -0.48
O=C(c1nn2c(c1Cl)NC(c1ccccc1)CC2C(F)(F)F)N1CCCCC1 (configuration not stated) | 5.56*
O=C(Cn1c(NCCO)nc2ccccc21)c1cccc2ccccc12 | 4.25*
CCOC(=O)NC(=S)Nc1ccc(C(C)(C)C)cc1Cl | 2.68
Cc1ccsc1CNC(C)(C)CO | -0.89
Cc1cc2nc(SCCO)nc(C)c2cc1C | -1.37
Cc1cc(C)c2nc(C3C(=O)c4ccccc4C3=O)ccc2c1 | -1.17
COc1ccc(C2C=C(c3ccc(F)cc3)Nc3nc(CCCO)nn32)cc1 (configuration not stated) | 2.44
COC(=O)CSC(=O)NC(=O)c1ccccc1Oc1ccc(Cl)cc1Cl | -4.93
Cc1cc(Cc2ccc(C(F)(F)F)cc2)c(=O)[nH]n1 | 3.14*
O=c1c(=CNc2ccccc2)c(=O)c2cccc3cccc1c32 | 0.59
COc1cccc2c1OC(c1cccnc1)N1N=C(c3ccccc3O)CC21 (configuration not stated) | -0.4
Cc1nnsc1C(=O)NNS(=O)(=O)c1ccc(CNC(=O)c2ccccc2)s1 | -0.12
OC(c1ccccc1)C(CN1CCCCC1)CN1CCCCC1 (configuration not stated) | -0.53
Cc1cccc2cc(-c3noc(-c4ccccc4F)n3)c(=O)[nH]c12 | -0.73
Cc1cc2nc(-c3cccc(Br)c3)cc(C(F)(F)F)n2n1 | -1.47
COC(=O)c1ccc(N2C(=O)C3ON(c4ccccc4)C(c4ccc(OC)cc4OC)C3C2=O)cc1 (configuration not stated) | -0.46
N/C(=N\S(=O)(=O)c1cc(Cl)c(Oc2ccc([N+](=O)[O-])cc2Cl)c(Cl)c1)c1cccnc1 | 1.23
SMILES | Dicer processing
Cn1c(=O)c2c(nc(Sc3ccccc3N)n2C)n(C)c1=O | -2.65
CCc1cccc(C)c1N1C(=O)c2cccnc2C1=O | 1.3
CCOC(=O)c1nnc2c(-c3ccc(Br)cc3)c(C)nn2c1C | 0.58
O=C1CC(c2cccs2)Cc2nc(N3CCN(c4ccccc4)CC3)ncc21 (configuration not stated) | -0.19
COc1ccc(C(=O)c2ccccc2O)c(O)c1 | 6.31
CCOc1cc(C2Nc3cccc4cccc(c34)N2)ccc1O | 2.86
CCC(C)OC(=O)C(C)Oc1ccc2c(=O)c(Oc3ccccc3Cl)coc2c1 (configuration not stated) | -0.01
O=[N+]([O-])c1cc(/C=N/N=C/c2csc([N+](=O)[O-])c2)cs1 | -0.23
COc1cc(C2C(C(=O)OCC3CCCO3)=C(C)NC3=C2C(=O)CC(C)(C)C3)cc(Cl)c1O (configuration not stated) | 1.13
O=C1CSC(=O)N1c1ccc(OC(F)(F)F)cc1 | -1.17
Cn1ccnc1C(O)c1ccccc1 (configuration not stated) | 1.26
CN(C(=O)c1ccc2c(c1)CCO2)C(C)(C)C | -0.86
Cc1csc2sc(-c3ccn[nH]3)c(C)c12 | 3.48*
COc1cc(CNCc2cc(Br)ccc2OC)cc(OC)c1 | 0.2
N#Cc1c(NC(=O)c2ccccc2)sc2c1CCCCC2 | 3.22*
CC(C)(C)OC(=O)NC(CC(N)=O)C(=O)O (configuration not stated) | 0.74
COC(=O)c1c(NC(=O)c2cc(OC)cc(OC)c2)sc2c1CCC2 | 0.77
O=C1CSC2=NC3=C(CCc4ccccc43)C(c3ccccc3)N12 (configuration not stated) | -1.45
CCN(CC)CCn1c(NCc2ccccn2)nc2ccccc21 | 1.69
O=c1cc(C(F)(F)F)[nH]n1-c1nc2ccccc2s1 | 0.2
COc1cccc(C2=NN3C(C2)c2cc(Br)ccc2OC3c2ccncc2)c1 (configuration not stated) | 6.71*
COc1cc2nc(C(C)(C)C)oc(=O)c2cc1OC | 4.12*
Brc1cccc(C2Nc3cccc4cccc(c34)N2)c1 | 5.15*
CCOC(=O)c1cnc2c(-c3ccccc3)c(C(F)(F)F)sc2c1OCC | -0.56
Cc1c(C)c(C)c(CSC2=NCCN2Cc2ccccc2)c(C)c1C | 1.77
SMILES | Dicer processing
O=S(=O)(C1=CC23CCCCC2(C=C(S(=O)(=O)c2ccc(Cl)cc2)C3)C1)c1ccc(Cl)cc1 (configuration not stated) | -0.82
CC(C)S(=O)(=O)c1cscc1NC(=O)c1ccccc1Cl | -0.72
CCOC(=O)c1sc(-c2ccccc2)nc1OC | 1.72
CSc1nnc2c(n1)OC(C)=Nc1ccccc1-2 | 0.37
CCCCN1C(=O)C(NC(C)=O)c2cc(Cl)ccc21 (configuration not stated) | 1.31
COc1cccc(N2C(=O)C3ON(c4ccccc4)C(c4ccccc4O)C3C2=O)c1 (configuration not stated) | 3.87*
c1ccc(C2Nc3cccc4cccc(c34)N2)cc1 | 6.15*
Cc1nc2n[nH]c(N)c2c(C)c1[N+](=O)[O-] | -0.6
O=C(Nc1ccc(Cl)cc1OC(F)(F)F)c1cccc(C(F)(F)F)c1 | 0
O=C(CSc1nc2ccccc2nc1N1CCCC1)N1CCN(c2ccc(F)cc2)CC1 | 2.58
Cc1cc(C)c(S(=O)(=O)Nc2ccc3c4c(cc(=O)n3C)-c3ccccc3C(=O)c24)cc1C | 0.7
c1ccc(-c2csc3ncnc(N4CCCC4)c23)cc1 | 1.76
O=C(O)c1ccc(-n2nnnc2SCc2cccc(Br)c2)cc1 | 4.89*
O=S(=O)(c1ccccc1)c1ccc(S(=O)(=O)N2CCN(C3c4ccccc4-c4ccccc43)CC2)s1 | 3.36*
CC(C)C1Oc2ccccc2C2CC(c3ccccc3O)=NN21 (configuration not stated) | 5.61*
Cc1c(C)c(C)c(CSC2=NCCS2)c(C)c1C | 0.2
Cc1nc([N+](=O)[O-])cn1CCc1noc(-c2ccc(F)cc2)n1 | 0.03
O=C(Nc1nc(-c2ccccc2)ns1)c1ccc(Br)cc1 | 0.36
COc1ccccc1C1CC(=O)C2=C(C1)NC(C)=C(C(=O)OC(C)C)C2c1coc2ccccc2c1=O (configuration not stated) | 0.03
COc1ccc(-c2cc(-c3cc(OC)ccc3O)[nH]n2)cc1 | 8.07*
O=C1Oc2ccc(Br)cc2CC1C(=O)N1CCCCC1 (configuration not stated) | 8.32
CCOc1cc(C2C(C(=O)OC)=C(C)NC3=C2C(=O)c2ccccc23)cc(Cl)c1O (configuration not stated) | 2.9
Cc1cc(C)n2ncc(-c3ccc(Cl)cc3)c2n1 | 3.89*
Cc1cc2n(n1)C(c1ccc3c(c1)OCO3)Nc1c(C)cccc1-2 (configuration not stated) | 3.12*
COc1cccc(C2c3c(oc4ccccc4c3=O)C(=O)N2c2nnc(C(C)C)s2)c1 (configuration not stated) | -0.18
SMILES | Dicer processing
COc1cc(/C=N/NC(=S)Nc2ccccc2OC)ccc1O | 5.12*
COC(=O)c1cscc1OS(=O)(=O)c1ccc(Cl)cc1 | 0.22
COc1ccccc1NC(=S)N1CC(C)(C)C1=O | -0.45
CCOC(=O)c1cc(OCCOC)c(OCCOC)cc1NS(=O)(=O)c1cn(C)cn1 | 0.89
Cc1ccc2oc(-c3cccc(N)c3)nc2c1 | 1.5
C=CCSc1ncnc2c1cnn2-c1ccccc1 | 0.2
Cc1n[nH]c(C)c1CCCCOc1ccc(Cl)cc1 | -0.25
CCOC(=O)c1cnc(SCc2cccc(C(F)(F)F)c2)nc1N | -0.04
